# In the supplement of paper PMC12339681:
# Counter-ions that a name gives are not always drawn.
# System: PBMC-derived induced microglia-like cells (piMGLC)
# Test: synaptosome phagocytic index relative to DMSO control (fraction of DMSO); higher = more phagocytosis
# Conditions: concentration: 10 uM (2 uM for compounds listed in Table S2); pretreatment time: 24 h; assay time: 3 h
# Protocol: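 PBMC-derived induced microglia-like cells (piMGLCs) in 96-well plates were pretreated for 24 h with CNS-penetrant library compounds (MedChemExpress HY-L028), mostly at 10 uM; Table S2 lists 9 compounds at 2 uM. pHrodo-Red-labelled human iPSC-neuron synaptosomes (3 ug/well) were then added for 3 h, and cells were fixed and imaged by confocal microscopy. Phagocytic index (synaptosome area / cell count, CellProfiler) is a mean over 3 replicate wells on different plates, normalized to the DMSO control. Compounds leaving <10% of DMSO cell count were marked toxic and given no value.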
row,Structure (SMILES),synaptosome phagocytic index
1,CNCC/C=C/c1cccnc1 [Rivanicline_hemioxalate],0.922
2,FC(F)(F)c1ccc(N2CCNCC2)nc1Cl,1.17
3,NCCc1c[nH]c2ccc(O)cc12 [Serotonin_hydrochloride],0.812
4,NCC1(CC(=O)O)CCCCC1 [Gabapentin],0.686
5,NCC(CC(=O)O)c1ccc(Cl)cc1 (stereo unspecified) [Baclofen],0.783
6,CN(C)c1cc2c(cc1Sc1nc3c(N)nccc3n1CCNCC(C)(C)C)OCO2 [Debio_0932],0.767
7,CCN(CCCl)Cc1ccccc1Br [DSP-4_(hydrochloride)],1.15
8,O=C(NO)c1cnc(NC2(c3ccccc3)CCC(F)(F)CC2)nc1,0.867
9,CCOC(=O)c1cncn1[C@H](C)c1ccccc1 [Etomidate],0.926
10,CCN(C)C(=O)Oc1cccc([C@H](C)N(C)C)c1 [Rivastigmine_(tartrate)],1.02
11,COc1ccc(OC)c(C(=O)N[C@@H]2CN3CCC2CC3)c1,0.646
12,Cc1cccc([C@H](C)c2c[nH]cn2)c1C [Dexmedetomidine_(hydrochloride)],0.931
13,CCC(=O)O[C@H]1CC[C@H]2[C@@H]3CCC4=CC(=O)CC[C@]4(C)[C@H]3CC[C@]12C [Testosterone_propionate],0.807
14,Cn1c(CCCC(=O)O)nc2cc(N(CCCl)CCCl)ccc21 [Bendamustine_(hydrochloride)],0.95
15,C/C(=C\c1csc(C)n1)[C@@H]1C[C@@H]2O[C@]2(C)CCC[C@H](C)[C@H](O)[C@@H](C)C(=O)C(C)(C)[C@@H](O)CC(=O)O1 [Epothilone_B],0.842
16,CN1C[C@H](C(=O)N[C@]2(C)O[C@@]3(O)[C@@H]4CCCN4C(=O)[C@H](Cc4ccccc4)N3C2=O)C[C@@H]2c3cccc4[nH]cc(c34)C[C@H]21 [Dihydroergotamine_(mesylate)],0.976
17,COc1cccc(NCC(F)Cn2c3ccc(Br)cc3c3cc(Br)ccc32)c1 (stereo unspecified),0.0819
18,CC(C)(NC(=O)O[C@@H]1CN2CCC1CC2)c1csc(-c2ccc(F)cc2)n1 [Ibiglustat],1.26

row,Structure (SMILES),synaptosome phagocytic index
1,CC(C)(NC(=O)O[C@@H]1CN2CCC1CC2)c1csc(-c2ccc(F)cc2)n1 [Ibiglustat_(L-Malic_acid)],1.05
2,Cc1sc2c(c1C)C(c1ccc(Cl)cc1)=N[C@@H](CC(=O)OC(C)(C)C)c1nnc(C)n1-2,0.3
3,CCN(C)C(=O)Oc1cccc([C@H](C)N(C)C)c1 [Rivastigmine],1.03
4,Cn1cc(C2=C(c3cn(C4CCN(Cc5ccccn5)CC4)c4ccccc34)C(=O)NC2=O)c2ccccc21 [Enzastaurin],0.997
5,CNC(=O)ON(C(C)=O)C(=O)NC [Caracemide],0.78
6,CN1Cc2cc(Cl)ccc2-n2c(nnc2[C@H]2CC[C@H](Oc3ccccn3)CC2)C1 [Balovaptan],1.09
7,CC[C@@H](C(N)=O)N1CCCC1=O [Levetiracetam],0.711
8,C1=CC[C@@H](c2cccnc2)NC1 [Anatabine_(dicitrate)],0.984
9,C=C(C)[C@H]1CN[C@H](C(=O)O)[C@H]1CC(=O)O [Kainic_acid],0.701
10,CN(C)C(=O)Oc1ccc[n+](C)c1 [Pyridostigmine_(bromide)],0.814
11,COc1ccc(C=C2CCCN=C2c2cccnc2)c(OC)c1 [GTS-21_(dihydrochloride)],0.922
12,O=S(=O)(CC1CS1)c1ccc(Oc2ccccc2)cc1 (stereo unspecified),0.514
13,Clc1ccc(N2CCN(Cc3c[nH]c4ncccc34)CC2)cc1,0.89
14,N[C@@H]1C[C@H]1c1ccccc1 [Tranylcypromine_(hemisulfate)],0.949
15,CN1CCc2ccccc2C1CNC(=O)c1ccc(Cl)c(Cl)c1 (stereo unspecified),0.901
16,CCOC(=O)c1cncn1[C@H](C)c1ccccc1 [Etomidate_(hydrochloride)],0.749
17,COc1ccc(C(CN(C)C)C2(O)CCCCC2)cc1 (stereo unspecified) [Venlafaxine_(hydrochloride)],1.02
18,COc1cc2c(cc1OC)C1CC(=O)C(CC(C)C)CN1CC2 (stereo unspecified) [Tetrabenazine],0.906
